HT1080-NT tox: kills 2HG-producing HT-1080-NT fibrosarcoma cells. HT-1080-NT fibrosarcoma viability, CellTiter-Glo ATP luminescence, 48 h. Potency, µM (top dose mostly 46.1 µM), for inactives: at the highest dose activity, negative = less viability, usual class: cytotoxic. actives 1.6% (n = 360,000). AID 686970;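 further: NT is the 2HG producing partner of a matched IDH1 knockdown line; potency means the concentration at half of the fitted maximal effect; 0% = DMSO-treated cells and -100% = media-only wells without cells; nearly all actives have a fitted effect of over 55% in size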
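HT-1080-NT; 750 cells/well; 5% FBS RPMI; 48 h compound, 37 degrees C; CellTiter-Glo luminescence; curve fitting and curve-class assignment.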
IL-1B inflam inh: blocks inflammasome-driven IL-1 beta release. THP-1 LPS/ATP IL-1B secretion, AlphaLISA, 16 h; active compounds read low. actives 4.7% (n = 360,000). activity change, % at 57.5 µM. AID 743279; in the data active means activity change below about -50%; inconclusive means mostly about -30% to -49%
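Secreted IL-1B measured by AlphaLISA bead assay after 16 h compound exposure of THP-1 cells; compounds (final up to 57.5 uM) added 1 h before LPS (250 ng/mL) and ATP (1.25 mM) stimulation; lower signal means less secretion.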
TDP1 cell CPT: growth inhibition of DT40 Tdp1-/-;hTDP1 cells with camptothecin (screen for TDP1 inhibitors); chicken DT40 Tdp1-/-;hTDP1 cells + 20 nM CPT, ATP luminescence, 48 h; Potency, µM (series often up to 46.2 µM), inactives show at the highest dose activity change, negative = growth inhibition, most hits filed as inhibitors; actives 12% (n = 420,000); AID 686979; further: potency means the concentration at half of the fitted maximal effect; nearly all actives have a fitted effect of over 55% in size
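Chicken DT40 Tdp1-/- cells stably complemented with human TDP1 were seeded at 400 cells/well in medium containing 20 nM camptothecin, exposed to pin-transferred compounds, and grown at 37 °C for at least 48 hr. Viability was read as ATP luminescence.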
HT1080 IDH1KD tx: kills HT-1080 cells with IDH1 knockdown; HT-1080 IDH1 knockdown viability, ATP luminescence, 48 h; Potency, µM (titrated, usually from 46.1 µM), inactives show at the highest dose activity, negative = toxicity, actives largely listed as cytotoxic; actives 2% (n = 360,000); AID 686971;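 further: potency means the concentration at half of the fitted maximal effect; 0% = DMSO wells and -100% = cell-free medium wells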
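Knockdown cells (IDH1KD HT-1080) received compounds 2 h after plating at 750 cells/well and were kept 48 h at 37 °C in 5% FBS RPMI. A CellTiter-Glo luminescence read gave % activity for curve fitting.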
TDP1 cell noCPT: qHTS for Inhibitors of human tyrosyl-DNA phosphodiesterase 1 (TDP1): qHTS in cells in absence of CPT; DT40 Tdp1-/- hTDP1 cells, no CPT, ATP luminescence, 48 h; Potency, µM (highest dose often 46.2 µM), for inactives: top-dose activity change, negative = growth inhibition, most hits filed as inhibitors; actives 15% (n = 420,000); AID 686978, 2013; further: potency means the concentration at half of the fitted maximal effect; nearly all actives have a fitted effect of over 55% in size
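Growth kinetics read by CellTiter-Glo luminescence after ≥48 hr at 37 °C. Cells: DT40 Tdp1-/- stably carrying human TDP1, 400 per well, compound exposure in the absence of CPT (DMSO vehicle).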
The depositor's hits bear a star; ! = not confirmed by another sample; [ ] = dose if it differs, or a comment. Most compounds without a hit are left out; they make up all but 19% or so of the library. Unless noted, the call rests on the fitted dose curve; in most records, active means well fitted curve in the direction sought with a large enough effect; inconclusive means small, poorly fitted or top-dose-only effect, or another doubt; inactive means no such curve, though single readings can be large; an effect the other way counts as inactive or inconclusive. Unless noted, on the % scale 0 is the no-effect control and ±100 the full control effect.

Screening CN(C[C@H](Cc1ccccc1)N(C[C@H](c1ccccc1)N(CCc1ccccc1)N=O)N=O)N=O returned HT1080-NT tox 7.6%, IL-1B inflam inh -17.6, TDP1 cell CPT inconclusive, HT1080 IDH1KD tx -4.5% and TDP1 cell noCPT 16.4µM*.
CCOC(=O)Cn1c(=O)oc2cc(S(=O)(=O)Nc3c(C)cc(C)cc3C)ccc21 was read as HT1080-NT tox inconclusive, IL-1B inflam inh -9.5, TDP1 cell CPT inconclusive, HT1080 IDH1KD tx inconclusive and TDP1 cell noCPT inconclusive.
`COc1ccc(-c2noc(=O)n2Cc2cc(C)ccc2C)cc1` gave HT1080-NT tox inconclusive, IL-1B inflam inh 30.1, TDP1 cell CPT inconclusive, HT1080 IDH1KD tx inconclusive and TDP1 cell noCPT 23.1µM*.
`O=C(O)CCC1NCC2CC1CN1CCCCC21` (configuration not stated) gave TDP1 cell CPT -10.0% and TDP1 cell noCPT -2.5%.
`CC(C)Nc1ccc(Nc2ccccc2)cc1` gave IL-1B inflam inh -94.7*, TDP1 cell CPT 6.51µM* and TDP1 cell noCPT 6.51µM*.
For CCN(CC)c1ccc(N=Cc2c(O)n(-c3ccc(Cl)cc3)c(=O)[nH]c2=O)cc1 the results were HT1080-NT tox 10.7%, IL-1B inflam inh 46.0, TDP1 cell CPT 20.6µM*, HT1080 IDH1KD tx 0.5% and TDP1 cell noCPT inconclusive.
`c1cc(C2N3CCCN2CC3)ccn1` (configuration not stated) gave HT1080-NT tox -1.2%, IL-1B inflam inh -16.2, TDP1 cell CPT 4.3%, HT1080 IDH1KD tx -3.6% and TDP1 cell noCPT -8.4%.
Screening c1cc(N2CCCC3(CCNCC3)C2)ccn1 returned TDP1 cell CPT 9.2µM* and TDP1 cell noCPT 9.2µM*.
Screening CC(NCc1ccc(Cl)cc1)C(O)c1ccccc1 (configuration not stated) returned HT1080-NT tox -5.3%, IL-1B inflam inh -5.0, TDP1 cell CPT 0.9%, HT1080 IDH1KD tx inconclusive and TDP1 cell noCPT -13.8%.
CC(C)C[C@@H](CN(N=O)[C@@H](Cc1ccccc1)CN(C)N=O)N(CCc1ccccc1)N=O was read as HT1080-NT tox 5.3%, IL-1B inflam inh 2.2, TDP1 cell CPT inconclusive, HT1080 IDH1KD tx 11.0% and TDP1 cell noCPT inconclusive.
For COCC(C)N(C(=O)CCl)c1c(C)csc1C (configuration not stated) the results were TDP1 cell CPT 10.3% and TDP1 cell noCPT -17.1%.
`CCOC(=O)C1(c2ccccc2)CCN(CCC(=O)Nc2ccccc2OC)CC1` gave HT1080-NT tox -4.4%, IL-1B inflam inh 7.7, TDP1 cell CPT 20.6µM*, HT1080 IDH1KD tx 4.5% and TDP1 cell noCPT 11.6µM*.
Screening COC(=O)[C@@]1(C)CC[C@]2(C)CC[C@@]3(C)C(=CC(=O)C4[C@@]5(C)CC[C@H](O)C(C)(C)[C@@H]5CC[C@]43C)[C@H]2C1 (some centres not stated) returned HT1080-NT tox 11.8%, IL-1B inflam inh 5.8, TDP1 cell CPT -28.5%, HT1080 IDH1KD tx 6.4% and TDP1 cell noCPT inconclusive.
For C[C@]12CC[C@H]3[C@@H](CC[C@]4(O)C[C@@H](O)CC[C@]34C=O)[C@@]1(O)CC[C@@H]2C1=CC(=O)OC1 the results were HT1080-NT tox 1.16µM*, IL-1B inflam inh -66.9*, TDP1 cell CPT 7.31µM*, HT1080 IDH1KD tx 0.651µM* and TDP1 cell noCPT 5.17µM*.
CN(C)C1C(=O)C(C(N)=O)=C(O)[C@@]2(O)C(=O)C3=C(O)c4c(O)cccc4[C@@](C)(O)C3[C@H](O)C12 (some centres not stated) was read as TDP1 cell CPT 8.41µM* and TDP1 cell noCPT -69.9%.
For Cc1nc(N2CCN(Cc3ccccc3)CC2)nc2c1C(=O)CC(C)C2 (configuration not stated) the results were HT1080-NT tox -4.1%, IL-1B inflam inh 0.0, TDP1 cell CPT 18.4µM*, HT1080 IDH1KD tx -19.3% and TDP1 cell noCPT 16.4µM*.
N#CC(C#N)=Cc1ccc(N2CCCC2)cc1 was read as HT1080-NT tox -2.9%, IL-1B inflam inh 0.7, TDP1 cell CPT -29.3%, HT1080 IDH1KD tx -3.9% and TDP1 cell noCPT inconclusive.
For C=CCc1c(C)[nH]c(=S)c(C#N)c1C the results were HT1080-NT tox 10.4%, IL-1B inflam inh 0.0, TDP1 cell CPT inconclusive, HT1080 IDH1KD tx 9.7% and TDP1 cell noCPT inconclusive.
Screening O=c1[nH]c(=S)[nH]c(O)c1N=Nc1ccc2c(c1)OCCO2 returned HT1080-NT tox -11.9%, IL-1B inflam inh -14.2, TDP1 cell CPT 14.6µM*, HT1080 IDH1KD tx -14.2% and TDP1 cell noCPT 25.9µM*.
`CCOc1ccc(NC(=O)c2cc3c(C)nn(-c4ccccc4)c3s2)cc1` gave TDP1 cell CPT 20.6µM* and TDP1 cell noCPT 10.3µM*.
O=C(Nc1ccc(Br)cc1)c1cc(Br)cc(Br)c1O was read as TDP1 cell CPT -24.6% and TDP1 cell noCPT -2.0%.
`C[C@]12CCC3C(CCC4=CC(O)CC[C@@]43/C=N/O)C1(O)CCC2C1=CC(=O)OC1` (some centres not stated) gave HT1080-NT tox 3.26µM*, IL-1B inflam inh -71.3*, TDP1 cell CPT 4.4%, HT1080 IDH1KD tx 0.82µM* and TDP1 cell noCPT inconclusive.
`CC(=O)Nc1cc(-c2cccc(C(=O)N(C)C)c2)cn2c(-c3cccc(C(F)(F)F)c3)cnc12` gave HT1080-NT tox inconclusive, IL-1B inflam inh -20.3, TDP1 cell CPT 18.4µM*, HT1080 IDH1KD tx -29.1% and TDP1 cell noCPT 16.4µM*.
For Nc1ccccc1Cl the results were HT1080-NT tox -6.2%, IL-1B inflam inh -8.0, TDP1 cell CPT 8.3%, HT1080 IDH1KD tx 6.5% and TDP1 cell noCPT -7.1%.
For CC(n1cc(C[C@H](N)C(=O)O)c2ccccc21)n1cc(C[C@H](N)C(=O)O)c2ccccc21 the results were TDP1 cell CPT 22.1% and TDP1 cell noCPT -0.5%.
For Cc1cc(Br)cn2c(CC(=O)N3CCCCC3)c(-c3ccc(F)cc3)nc12 the results were HT1080-NT tox 3.2%, IL-1B inflam inh 29.0, TDP1 cell CPT inconclusive, HT1080 IDH1KD tx 3.8% and TDP1 cell noCPT 16.4µM*.
`CN(CC(=O)N[C@H](CO)Cc1ccccc1)C(=O)[C@H](CCS(C)=O)NC(=O)[C@@H](N)Cc1ccc(O)cc1` (some centres not stated) gave TDP1 cell CPT -8.6%[4.12 µM] and TDP1 cell noCPT -4.8%[4.12 µM].
For Cc1cc(C=O)c(C)n1C1CCCCC1 the results were HT1080-NT tox -1.7%, IL-1B inflam inh -13.1, TDP1 cell CPT -22.3%, HT1080 IDH1KD tx -6.6% and TDP1 cell noCPT -3.2%.
